Test results published in PubChem BioAssay AID1053118 (Broad Institute, 2014).
Measured potencies and affinities stand elsewhere. A number with no mark means an inactive call.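 The calls were made as follows: active = fitted half-maximal concentration for ATP signal loss at most twice the top valid dose; inconclusive = flat curve between -70 and -30%, or an invalid fit; inactive = flat within ±30%, wrong direction, or potency past limit.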

experiment: viability loss in HepG2 hepatoma cells – cell-based, cherry-picks, set 5, cytotoxicity control, dose response (AID 1053118); settings: ATP luminescence, 72 h; series mostly up to 26 µM; activity change, negative = cytotoxicity: at the top concentration;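 also: 0% = neutral control wells and -100% = mitoxantrone positive control wells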

Compared with `CN(C)C(=O)c1ccc(-c2ccc3c(c2)[C@@H]2[C@@H](CCN2C(=O)c2ccc(F)cc2)[C@@H](CO)N3C)cc1`, `C[C@H]1CN([C@@H](C)CO)C(=O)c2cc(NC(=O)C3CCCCC3)ccc2O[C@H]1CN(C)Cc1ccc(-c2ccccc2)cc1` is higher in “activity change, negative = cytotoxicity” value: -20.1% for the first, -19.6% for the second.

Going from `CC(C)(C)[S@@](=O)N1Cc2cc(C(=O)NCc3ccccc3F)nc(-c3cccc(-c4cncnc4)c3)c2[C@H]1CCO` to `C[C@H]1CN([C@@H](C)CO)C(=O)c2cc(NC(=O)C3CCCCC3)ccc2O[C@@H]1CN(C)Cc1ccc(-c2ccccc2)cc1`, the “activity change, negative = cytotoxicity” value falls from 4.18% to -9.22%.

Compared with `C[C@H](O)C#Cc1ccc2c(c1)O[C@H](CN(C)C)[C@@H](C)CN([C@H](C)CO)S2(=O)=O`, `C[C@H](O)C#Cc1ccc2c(c1)O[C@@H](CN(C)C)[C@H](C)CN([C@@H](C)CO)S2(=O)=O` is higher in “activity change, negative = cytotoxicity” value: -5.83% for the first, 4.59% for the second.

Going from `CCOC(=O)c1cnc(SCc2nc(N)nc(Nc3ccc(OC)cc3)n2)nc1N` to `COc1cccc(CNC(=O)CCc2nnc3ccc(NCCCN4CCCC4=O)nn23)c1`, the “activity change, negative = cytotoxicity” value falls from 22.1% to -20.6%.

With `COC(=O)C[C@H]1CC[C@@H]2[C@@H](COc3ccc(NC(=O)Cc4cccs4)cc3C(=O)N2C)O1` the “activity change, negative = cytotoxicity” value was -5.57%.
